About 79,000 compounds went through this panel and 15% of them were active in at least one assay; those are over-represented in the sample as a whole. Calls of active or inactive are those of the source. Cut-off read from the data, not from the text of the source: active = growth inhibition above about 70%; inactive = the rest.
How the values were obtained:
[1] = NCI Yeast Anticancer Drug Screen. Data for the wt1 strain (AID 149);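 note: 0% = growth of vehicle-treated wt1 cultures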; conditions: S. cerevisiae wt1 strain (SPY 50644) growth inhibition, hits give high values
In short: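 Compounds are added to wt1 yeast cultures. Growth is then measured. Inhibition is expressed relative to vehicle-treated controls.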

[2] = NCI Yeast Anticancer Drug Screen. Data for the rad50EPP+ strain (AID 151);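 note: 0% = growth of vehicle-treated control cultures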; conditions: S. cerevisiae rad50 mutant strain, hits give high values
In short: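 Yeast strain carrying rad50 alteration (rad50EPP+) exposed to compounds; growth inhibition measured relative to vehicle-treated controls.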

[3] = NCI Yeast Anticancer Drug Screen. Data for the mgt1 strain (AID 153); conditions: S. cerevisiae mgt1 mutant growth inhibition, hits give high values
In short: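 Yeast mgt1 strain (DNA repair/cell-cycle alteration panel) exposed to compounds; growth inhibition measured relative to vehicle-treated controls.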

[4] = NCI Yeast Anticancer Drug Screen. Data for the rad50 strain (AID 155);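 note: 0% = growth of vehicle-only cultures of the same strain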; conditions: S. cerevisiae rad50 strain growth inhibition, hits give high values
In short: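 Inhibition values express reduced yeast growth in compound-treated cultures relative to vehicle-treated controls.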

[5] = NCI Yeast Anticancer Drug Screen. Data for the mec2-1 strain (AID 157); conditions: S. cerevisiae mec2-1 strain, hits give high values
In short: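 mec2-1 yeast strain, carrying an alteration in DNA damage repair or cell cycle control, was exposed to compounds; growth inhibition was measured relative to vehicle-treated controls.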

[6] = NCI Yeast Anticancer Drug Screen. Data for the rad14 strain (AID 159);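 note: 0% = growth of vehicle-treated control cultures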; conditions: S. cerevisiae rad14 strain growth inhibition, hits give high values
In short: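 A mutant yeast strain defective in DNA damage repair is treated with compound; inhibition of its growth is scored against untreated, vehicle-exposed cultures.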

[7] = NCI Yeast Anticancer Drug Screen. Data for the sgs1 mgt1 strain (AID 161);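 note: 0% = growth of cultures given vehicle only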; conditions: S. cerevisiae sgs1 mgt1 strain, hits give high values
In short: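 Compounds are added to genetically altered yeast, and growth is compared with cultures given vehicle alone to give percent inhibition.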

[8] = NCI Yeast Anticancer Drug Screen. Data for the CLN2oe strain (AID 163);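 note: 0% = growth of vehicle-only control cultures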; conditions: S. cerevisiae CLN2oe strain, hits give high values
In short: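 Yeast cells carrying a defined cell-cycle control alteration were exposed to test compounds. Growth inhibition was scored against vehicle-treated control cultures.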

[9] = NCI Yeast Anticancer Drug Screen. Data for the cln2 rad14 strain (AID 165);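 note: 0% = growth equal to vehicle treated cultures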; conditions: S. cerevisiae cln2 rad14 strain, hits give high values
In short: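 Yeast carrying cln2 and rad14 alterations (cell cycle control and DNA damage repair) were exposed to compounds. Growth inhibition was measured against vehicle-treated controls.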

[10] = NCI Yeast Anticancer Drug Screen. Data for the bub3 strain (AID 167); conditions: S. cerevisiae bub3 mutant strain, hits give high values
In short: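 Steps: expose the mutant yeast strain to compound; grow alongside vehicle-treated cultures; measure growth; express inhibition against the vehicle cultures.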

[11] = NCI Yeast Anticancer Drug Screen. Data for the wt2 strain (AID 169);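 note: 0% = growth of vehicle-treated yeast cultures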; conditions: S. cerevisiae wt2 strain growth inhibition, hits give high values
In short: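 Yeast cells were exposed to test compounds, and growth inhibition was measured relative to vehicle-treated controls.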

[12] = NCI Yeast Anticancer Drug Screen. Data for the mlh1 strain (AID 171);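 note: 0% = growth of vehicle-treated control cultures of the same strain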; conditions: S. cerevisiae mlh1 strain growth inhibition, hits give high values
In short: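 Yeast carrying a defined genetic alteration in DNA damage repair or cell cycle control were exposed to test compounds. Growth inhibition was measured relative to vehicle-treated controls.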

[13] = NCI Yeast Anticancer Drug Screen. Data for the sgs1 strain (AID 173);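 note: 0% = growth of vehicle-only control cultures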; conditions: S. cerevisiae sgs1 mutant, hits give high values
In short: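 Yeast mutant strains carrying defined defects in DNA damage repair or cell cycle control were exposed to test compounds. Growth inhibition was scored against vehicle-treated controls.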

[14] = NCI Yeast Anticancer Drug Screen. Data for the mlh1 rad18 strain (AID 175); conditions: S. cerevisiae mlh1 rad18 strain growth inhibition, hits give high values
In short: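 Growth inhibition of the yeast strain was measured after compound exposure and expressed relative to vehicle-treated controls. The strain carries defined defects in DNA damage repair.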

[15] = NCI Yeast Anticancer Drug Screen. Data for the rad18 strain (AID 177); conditions: S. cerevisiae rad18 mutant growth inhibition, hits give high values
In short: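 Yeast carrying a defined DNA damage repair alteration were exposed to compounds. Growth inhibition was expressed relative to vehicle-treated controls.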

[16] = at 5.0 µM (retest, dose inferred, filed as 0.5)
[17] = at 50.0 µM (retest, dose inferred, filed as 5.0)

Measured: growth inhibition

NC(N)=NS(=O)(=O)c1ccc(Nc2c3ccccc3nc3c(C(=O)NC(CO)(CO)CO)cccc23)cc1
inactive: [1]; at 1.2 µM -1% | [1]; at 3.7 µM 0% | [1]; at 11.0 µM 0% | [1]; at 33.0 µM -1% | [1]; at 100.0 µM 2% | [2]; at 1.2 µM 1% | [2]; at 3.7 µM 5% | [2]; at 11.0 µM 15% | [2]; at 33.0 µM 44% | [3]; at 1.2 µM 2% | [3]; at 3.7 µM -1% | [3]; at 11.0 µM -2% | [3]; at 33.0 µM 1% | [3]; at 100.0 µM 4% | [4]; at 1.2 µM 3% | [4]; at 3.7 µM 9% | [4]; [16] 6% | [4]; at 11.0 µM 27% | [4]; at 33.0 µM 64% | [5]; at 1.2 µM -1% | [5]; at 3.7 µM -1% | [5]; [16] 1% | [5]; at 11.0 µM 1% | [5]; at 33.0 µM 3% | [5]; [17] -13% | [5]; at 50.0 µM 8.65% | [5]; at 100.0 µM 13% | [6]; at 1.2 µM -1% | [6]; at 3.7 µM 3% | [6]; at 11.0 µM 3% | [6]; at 33.0 µM 3% | [6]; at 100.0 µM 10% | [7]; [16] 8% | [7]; [17] -3% | [7]; at 50.0 µM -20.5% | [8]; at 1.2 µM 2% | [8]; at 3.7 µM 2% | [8]; at 11.0 µM 4% | [8]; at 33.0 µM 1% | [8]; at 100.0 µM 1% | [9]; [16] 35% | [9]; [17] 3% | [9]; at 50.0 µM -9.45% | [10]; at 1.2 µM -1% | [10]; at 3.7 µM 2% | [10]; [16] -11% | [10]; at 11.0 µM 2% | [10]; at 33.0 µM 0% | [10]; [17] 15% | [10]; at 50.0 µM -5.3% | [10]; at 100.0 µM -2% | [11]; at 1.2 µM -1% | [11]; at 3.7 µM -2% | [11]; at 11.0 µM -1% | [11]; at 33.0 µM -1% | [11]; at 100.0 µM 4% | [12]; at 1.2 µM -1% | [12]; at 3.7 µM 0% | [12]; at 11.0 µM 0% | [12]; at 33.0 µM 0% | [12]; at 100.0 µM 5% | [13]; at 1.2 µM -1% | [13]; at 3.7 µM 1% | [13]; at 11.0 µM 2% | [13]; at 33.0 µM 2% | [13]; at 100.0 µM 8% | [14]; [16] 12% | [14]; [17] 12% | [14]; at 50.0 µM 15.7% | [15]; at 1.2 µM -3% | [15]; at 3.7 µM 0% | [15]; at 11.0 µM -1% | [15]; at 33.0 µM 2% | [15]; at 100.0 µM 9%
active: [2]; at 100.0 µM 85% | [4]; [17] 94% | [4]; at 50.0 µM 70.8% | [4]; at 100.0 µM 89%

From PubChem BioAssay (NCI)
